Laboratory results published in PubChem BioAssay (Tox21).
Unmarked numbers belong to inactive results. Active and inactive are the calls of the source. The call rests on the fitted dose curve; in most records, active means well fitted curve in the direction sought with a large enough effect in the repeat runs; inconclusive means weak or mixed curves; inactive means flat fitted curve, though single readings scatter.

assay: qHTS assay to test for compound auto fluorescence at 590 nm (red) in HEK293 cell free culture (AID 720683); conditions: cell-free medium autofluorescence, Ex540/Em590 red; series mostly up to 91.3 µM; fluorescence, % of fluorescent control: at the top concentration
Description: U.S. Tox21 Program National Center for Advancing Translational Sciences [NCATS] NIH Chemical Genomics Center [NCGC] U.S. Environmental Protection Agency [EPA] National Institutes of Environmental Health Sciences [NIEHS] National Toxicology Program [NTP] U.S. Food and Drug Administration [FDA] Tox21 Assay Overview: Compound auto fluorescence often interferes with screening of the compound library against various biological targets and signaling pathways. Some of these compounds may have fluorophoric properties. Such properties may interfere with the assay outputs resulting in false positives and/or negatives. To decrease such complications and ensure the compound activities are relevant in terms of biological response, the Tox21 10K compound library was screened for auto fluorescence. From the fluorophores used as reporter signals in our screening assays, the auto fluorescence equivalencies of compounds against three fluorophores have been evaluated: Triamterene, Fluorescein and Rose Bengal sodium for blue, green and red fluorescence, respectively. The fluorescence intensities were measured using Excitation/Emission wavelengths at 405/460nm, 485/535nm and 540/590nm for blue, green and red labels, respectively. This assay includes the red fluorescence data.
Tox21 Assay Protocol Summary: 5 uL of culture medium (DMEM containing 10% FBS) per well was dispensed into black wall/clear bottom 1536-well plates using a Multidrop Combi Dispenser (ThermoFisher Scientific, Waltham, MA). After 23 nL compound or DMSO vehicle was transferred into assay plate by a pintool work station (Kalypsys, San Diego, CA), fluorescence intensities in the assay plates were measured by an Envision (PerkinElmer, Shelton, CT) plate reader using three labels for measuring blue, green and red fluorescence at […] 460, 535 and 590nm respectively.
On the % scale 0 is the no-effect control and ±100 the full control effect.

| SMILES | outcome | fluorescence, % of fluorescent control |
| --- | --- | --- |
| CC(C)=O | inactive | – |
| Brc1ccc(-c2ccccc2)cc1 | – | 0.16% |
| CC(C)CCCCOC(=O)c1ccccc1C(=O)OCCCCC(C)C | – | -0.114% |
| CC1(CO)CN(c2ccccc2)NC1=O (stereo not given) | – | 0.0572% |
| O=C(NCC(O)CO)c1c(I)c(C(=O)NCC(O)CO)c(I)c(N(CCO)C(=O)CO)c1I (stereo not given) | – | 0.453% [at 18.6 µM] |
| O=C(O)c1cc(Br)c(O)c(Br)c1 | – | 0.488% |
| C[C@H](N)[C@H](O)c1cccc(O)c1 | – | 0.0224% [at 18.6 µM] |
| N#Cc1ccc(C(=O)O)cc1 | – | -0.123% |
| CC(=O)Nc1cccc(C)c1 | – | -0.359% |
| NS(=O)(=O)c1ccc(NC(=O)CCC(=O)O)cc1 | – | 0.0821% [at 46 µM] |
| NCCS | inactive | – |
| Cc1nc2n(c(=O)c1CCN1CCC(c3noc4cc(F)ccc34)CC1)CCC[C@H]2O | – | 0.177% [at 46 µM] |
| C=CCCCCCCCCCCCC | – | 0.204% |
| CC(CC=O)CCCC(C)(C)O (stereo not given) | inactive | – |
| NNc1nnc(NN)c2ccccc12 | – | 0.281% [at 46 µM] |
| COC(=O)CCc1ccc(OCC(O)CNC(C)C)cc1 (stereo not given) | – | -0.559% [at 46 µM] |
| C=C1CC/C=C(\C)CC[C@@H]2[C@@H]1CC2(C)C | – | 0.0195% |
| O=C(/N=N/C(=O)OCc1ccccc1)OCc1ccccc1 | – | -0.103% |
| CCOc1cc([N+](=O)[O-])c(OCC)cc1N1CCOCC1 | – | 0.128% |
| O=C1O[C@@H]2[C@@H](O)[C@H](O)O[C@@H]2[C@H]1O | inactive | – |

| SMILES | outcome | fluorescence, % of fluorescent control |
| --- | --- | --- |
| OCCCCC(O)CO (stereo not given) | – | -0.162% |
| CCCCCOC(=O)CCC | – | 0.0055% |
| C=COCCOCCOCCOC=C | – | -0.0329% |
| CCCCCCCCCC(C)=O | – | 0.0579% [at 95.7 µM] |
| CCOC(=O)CC(=O)c1ccccc1 | – | 0.0015% |
| COP(=O)(OC)OC(c1ccc(Cl)cc1)P(=O)(OC)OC (stereo not given) | – | -0.437% [at 46 µM] |
| CNS(=O)(=O)CCc1ccc2[nH]cc(C3CCN(C)CC3)c2c1 | – | -0.503% [at 46 µM] |
| O=C(O)CCSSCCC(=O)O | – | -0.0085% [at 95.7 µM] |
| O=C1c2cccc3c2[C@H](CCC3)CN1[C@@H]1CN2CCC1CC2 | – | 0.864% [at 46 µM] |
| Cc1cccc(C)c1NC(=O)c1ccccc1C(=O)O | – | -0.482% [at 46 µM] |
| CCNC(=O)C1CC(C)CCC1C(C)C (stereo not given) | – | 0.0133% |
| O=C(O)Cc1ccc(Cl)cc1Cl | – | -0.0799% |
| CCN1CCc2nc(N)oc2CC1 | – | -0.0691% [at 46 µM] |
| Cc1cc(Cl)c(C)cc1Cl | – | 0.244% |
| CC(=C(CCOC(=O)C(C)C)SSC(CCOC(=O)C(C)C)=C(C)N(C=O)Cc1cnc(C)nc1N)N(C=O)Cc1cnc(C)nc1N | – | 0.204% [at 46 µM] |
| CC(C)OC(=O)CCCCC(=O)OC(C)C | – | 0.068% |
| Nc1nnc(-c2cccc(Cl)c2Cl)c(N)n1 | – | 0.215% [at 46 µM] |
| Cc1c(I)c(=O)n(-c2ccccc2)n1C | – | -0.145% [at 46 µM] |
| c1ccc2nccnc2c1 | – | -0.0105% [at 95.7 µM] |
| O=C(OCC(COC(=O)c1cccnc1)(COC(=O)c1cccnc1)COC(=O)c1cccnc1)c1cccnc1 | – | -0.326% [at 46 µM] |
